For some assays here: Potency and affinity values are given separately. Activity calls are given as the source filed them. Entries that show only a call come without a potency. Unless noted, how the calls were made is not given here.
Key:
[1] = antimalarial activity against Dd2 strain (AID 2302;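 active means growth inhibition above 50% at the single 2 µM test dose, taken to imply half-maximal potency below 2 µM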); conditions: P. falciparum Dd2 in RBCs, LDH growth readout, 72 h; at 2 µM; hits give high values
[2] = human hepatoma cell viability loss – ATP luminescence, cytotoxicity control for P. falciparum antimalarial project, primary screen (AID 2303;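 active means inhibition above 50%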); conditions: HepG2 viability, 24-48 h, at 10 µM, hits give high values
[3] = molecular target: L-lactate dehydrogenase (Plasmodium falciparum (isolate CDC / Honduras)) (UniProt Q27743); test: PfLDH activity inhibition – cell lysate, 3D7 strain, counter-screen for P. falciparum growth inhibition project (AID 2304); conditions: P. falciparum 3D7 crude extract, LDH APAD/NBT absorbance; at 2 µM; hits give high values
[4] = inhibition of 3D7 malaria parasite growth – strain 3D7 (AID 2306); conditions: P. falciparum 3D7 erythrocytic growth, LDH absorbance, 72 h; at 2 µM; hits give high values
[5] = molecular target: Calcium-dependent protein kinase 1 (Plasmodium falciparum (isolate 3D7)) (UniProt P62344); test: PfCDPK1 kinase inhibitors, biochemical, TCAMS library (AID 1159585; cut-off not given, nearly all actives have IC50 up to about 0.98 µM;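 further: inhibitors leave more ATP so luminescence rises with inhibition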); conditions: recombinant PfCDPK1, Kinase-Glo ATP depletion luminescence
[6] = molecular target: Plasmodium falciparum protein kinase 6 (PK6, PF3D7_1337100) (UniProt Q8IDW1); test: PfPK6 kinase inhibitors, biochemical, TCAMS library (AID 1159586); conditions: recombinant PfPK6, Kinase-Glo ATP depletion luminescence
[7] = molecular target: Protein kinase 7 (PK7), Plasmodium falciparum 3D7 (PF3D7_0213400) (UniProt Q7YTF7); test: inhibition of Plasmodium PK7 catalytic activity – biochemical, TCAMS antimalarial set, Kinase-Glo luminescence (AID 1159587); conditions: recombinant PfPK7, Kinase-Glo ATP depletion luminescence
[8] = molecular target: Calcium-dependent protein kinase 4 (Plasmodium falciparum (isolate 3D7)) (UniProt Q8IBS5); test: PfCDPK4 kinase inhibitors, biochemical, TCAMS library (AID 1159588; cut-off not given, nearly all actives have IC50 up to about 0.91 µM); conditions: recombinant PfCDPK4, Kinase-Glo ATP depletion luminescence
Calcium-dependent protein kinase 4 (Plasmodium falciparum (isolate 3D7)), sequence (Q8IBS5 whole entry, looked up): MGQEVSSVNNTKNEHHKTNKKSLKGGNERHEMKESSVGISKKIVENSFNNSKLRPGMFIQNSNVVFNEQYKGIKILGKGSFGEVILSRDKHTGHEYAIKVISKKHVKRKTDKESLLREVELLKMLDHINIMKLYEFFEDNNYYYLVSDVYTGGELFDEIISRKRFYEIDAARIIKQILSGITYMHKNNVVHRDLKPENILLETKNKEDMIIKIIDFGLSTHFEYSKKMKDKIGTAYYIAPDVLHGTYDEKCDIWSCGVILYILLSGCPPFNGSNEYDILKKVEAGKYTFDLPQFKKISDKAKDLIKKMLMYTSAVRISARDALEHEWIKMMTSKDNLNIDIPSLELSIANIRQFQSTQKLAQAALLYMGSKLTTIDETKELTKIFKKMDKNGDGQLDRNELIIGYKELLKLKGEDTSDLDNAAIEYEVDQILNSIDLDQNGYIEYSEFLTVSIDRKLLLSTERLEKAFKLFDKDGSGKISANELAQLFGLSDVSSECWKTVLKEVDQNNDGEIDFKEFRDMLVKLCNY

Plasmodium falciparum protein kinase 6 (PK6, PF3D7_1337100), sequence (Q8IDW1 1-305): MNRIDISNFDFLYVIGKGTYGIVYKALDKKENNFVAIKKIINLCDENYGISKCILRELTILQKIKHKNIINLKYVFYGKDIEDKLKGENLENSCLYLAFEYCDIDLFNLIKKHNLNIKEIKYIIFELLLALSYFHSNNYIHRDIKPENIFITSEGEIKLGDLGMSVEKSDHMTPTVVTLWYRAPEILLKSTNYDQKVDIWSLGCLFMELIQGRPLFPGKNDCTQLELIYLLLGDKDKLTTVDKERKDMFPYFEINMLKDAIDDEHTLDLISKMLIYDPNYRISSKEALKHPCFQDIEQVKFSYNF
Calcium-dependent protein kinase 1 (Plasmodium falciparum (isolate 3D7)), sequence (P62344 whole entry, looked up): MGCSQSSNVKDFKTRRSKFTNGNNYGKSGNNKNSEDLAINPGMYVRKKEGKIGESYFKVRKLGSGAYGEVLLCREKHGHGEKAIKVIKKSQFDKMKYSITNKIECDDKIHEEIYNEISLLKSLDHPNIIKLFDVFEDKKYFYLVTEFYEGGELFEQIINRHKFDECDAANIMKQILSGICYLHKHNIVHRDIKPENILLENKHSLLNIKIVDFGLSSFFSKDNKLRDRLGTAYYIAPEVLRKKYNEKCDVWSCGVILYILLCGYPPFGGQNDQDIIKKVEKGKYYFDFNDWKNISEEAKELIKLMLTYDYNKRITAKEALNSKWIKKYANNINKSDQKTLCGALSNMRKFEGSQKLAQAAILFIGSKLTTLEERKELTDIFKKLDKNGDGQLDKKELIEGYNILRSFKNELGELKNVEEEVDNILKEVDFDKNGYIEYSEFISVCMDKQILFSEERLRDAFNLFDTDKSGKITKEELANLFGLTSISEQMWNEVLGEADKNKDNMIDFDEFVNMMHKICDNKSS
Protein kinase 7 (PK7), Plasmodium falciparum 3D7 (PF3D7_0213400), sequence (Q7YTF7 1-343): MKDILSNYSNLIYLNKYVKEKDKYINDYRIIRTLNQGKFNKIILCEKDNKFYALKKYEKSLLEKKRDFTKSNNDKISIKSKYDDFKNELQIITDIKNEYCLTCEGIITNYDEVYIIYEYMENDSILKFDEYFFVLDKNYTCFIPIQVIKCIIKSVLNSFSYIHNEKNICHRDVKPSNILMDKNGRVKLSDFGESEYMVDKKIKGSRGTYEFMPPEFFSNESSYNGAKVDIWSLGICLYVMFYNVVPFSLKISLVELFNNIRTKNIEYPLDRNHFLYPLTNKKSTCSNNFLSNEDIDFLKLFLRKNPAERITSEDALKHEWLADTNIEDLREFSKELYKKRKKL
L-lactate dehydrogenase (Plasmodium falciparum (isolate CDC / Honduras)), sequence (Q27743 whole entry, looked up): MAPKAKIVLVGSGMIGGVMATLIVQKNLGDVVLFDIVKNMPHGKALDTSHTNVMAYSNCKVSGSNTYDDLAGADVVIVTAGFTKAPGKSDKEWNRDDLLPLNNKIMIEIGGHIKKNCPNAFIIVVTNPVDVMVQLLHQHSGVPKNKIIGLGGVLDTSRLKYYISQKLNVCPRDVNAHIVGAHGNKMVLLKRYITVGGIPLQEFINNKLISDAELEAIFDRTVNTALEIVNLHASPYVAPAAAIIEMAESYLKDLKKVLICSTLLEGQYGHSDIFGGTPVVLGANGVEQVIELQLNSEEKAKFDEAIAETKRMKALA

Row | Structure (SMILES) | growth inhibition [1] | inhibition [2] | inhibition [3] | growth inhibition [4] | outcome [5] | outcome [6] | outcome [7] | outcome [8]
1 | N=C(N)c1ccc(NC(=O)c2cc(Sc3ccc(O)c(C(=O)Nc4ccc(C(=N)N)cc4)c3)ccc2O)cc1 | 87% (active) | 11% (inactive) | 2% (inactive) | 93% (active) | inactive | inactive | inactive | inactive
2 | O=C1Nc2cccc3c2C1(CCCCCN1CCC(c2c[nH]c4ccncc24)CC1)CCC3 (stereo not given) | 3% (inactive) | 8% (inactive) | 6% (inactive) | 95% (active) | inactive | inactive | inactive | inactive
3 | N=C(N)c1ccc(-c2cc3ccc(C(=N)N)cc3[nH]2)cc1 | 99% (active) | 18% (inactive) | -2% (inactive) | 99% (active) | inactive | inactive | inactive | inactive
4 | CCN(CCCN1CCCCC1)c1cc(C)nc(Nc2ccc(C)cc2C(F)(F)F)n1 | 35% (inactive) | 23% (inactive) | -2% (inactive) | 101% (active) | inactive | inactive | inactive | inactive
5 | CC(CN(C)C)C(=O)Nc1cccc(-c2ccc(-c3nc4ccc(F)cc4[nH]3)s2)c1 (stereo not given) | 99% (active) | 3% (inactive) | -6% (inactive) | 100% (active) | inactive | inactive | inactive | inactive
6 | CCS[C@@H]1O[C@H](COC(=O)c2ccccc2)[C@H](OC(=O)c2ccccc2)[C@H](OC(=O)c2ccccc2)[C@H]1OC(=O)c1ccccc1 | 52% (active) | 4% (inactive) | 5% (inactive) | 98% (active) | inactive | inactive | inactive | inactive
7 | COc1ccc2nc3cc(Cl)ccc3c(NCCCCNc3c4ccc(Cl)cc4nc4ccc(OC)cc34)c2c1 | 99% (active) | 20% (inactive) | 6% (inactive) | 99% (active) | inactive | inactive | inactive | inactive
8 | O=C(O)c1ccc(NC(=O)C2CC(=O)N(Cc3ccc(Cl)cc3)C(=Nc3ccc(Cl)cc3)S2)cc1 (stereo not given) | 95% (active) | -1% (inactive) | -6% (inactive) | 99% (active) | inactive | inactive | inactive | inactive
9 | COC(=O)C(NC(=O)NC1CCN(c2ccnc(Nc3ccc(F)cc3)n2)C1)c1ccccc1 (stereo not given) | 8% (inactive) | 11% (inactive) | -2% (inactive) | 87% (active) | inactive | inactive | inactive | inactive
10 | CN1CCN(CC(=O)Nc2cccc(-c3ccc(-c4nc5ccc(F)cc5[nH]4)cc3)c2)CC1 | 98% (active) | 20% (inactive) | 6% (inactive) | 101% (active) | inactive | inactive | inactive | inactive
11 | COc1cc(NC(=O)Nc2cc(C)nc3ccccc23)cc(OC)c1 | 57% (active) | 5% (inactive) | -4% (inactive) | 104% (active) | inactive | inactive | inactive | inactive
12 | COc1ccc(C(=O)Cn2nc(-c3ccc(Cl)cc3)ccc2=O)c(OC)c1 | 70% (active) | -12% (inactive) | 4% (inactive) | 93% (active) | inactive | inactive | inactive | inactive
13 | CC(=O)N[C@H](C(=O)Nc1cccc(-c2ccc(-c3nc4c(C)cccc4[nH]3)s2)c1)C(C)C | 29% (inactive) | 33% (inactive) | 2% (inactive) | 93% (active) | inactive | inactive | inactive | inactive
14 | CN(C)c1cc(C(=O)N[C@@H](Cc2ccccc2)[C@H](O)CNC2CCCCC2)cc2[nH]ccc12 | 97% (active) | 10% (inactive) | 3% (inactive) | 98% (active) | inactive | inactive | inactive | inactive
15 | CNS(=O)(=O)c1ccc(NC(=O)c2cc(-c3cccnc3)nc3ccc(Br)cc23)cc1 | 55% (active) | 9% (inactive) | 5% (inactive) | 101% (active) | inactive | inactive | inactive | inactive
16 | Cc1ccc(/C=C/C(=O)N2CCC(CCN3CCC(c4c[nH]c5ccccc45)CC3)CC2)cc1C | 5% (inactive) | 50% (active) | -2% (inactive) | 94% (active) | inactive | inactive | inactive | inactive
17 | CCNc1cc(C)nc(Nc2ccc(C)cc2)n1 | 85% (active) | 12% (inactive) | 3% (inactive) | 102% (active) | inactive | inactive | inactive | inactive
18 | CC(C)c1sc(N2CCN(C)CC2)nc1C(=O)NCCc1ccc(Br)cc1 | 60% (active) | -1% (inactive) | -1% (inactive) | 89% (active) | inactive | inactive | inactive | inactive
19 | Cc1noc(C)c1-c1cccc(CNCc2cccc(-c3cccc(-c4nc5ccccc5[nH]4)c3)c2)c1 | 54% (active) | 22% (inactive) | 2% (inactive) | 102% (active) | inactive | inactive | inactive | inactive
20 | COc1cc2nccc(Nc3cc(C)cc(O)c3)c2cc1OC | -2% (inactive) | -6% (inactive) | 0% (inactive) | 97% (active) | inactive | inactive | inactive | inactive

Row | Structure (SMILES) | growth inhibition [1] | inhibition [2] | inhibition [3] | growth inhibition [4] | outcome [5] | outcome [6] | outcome [7] | outcome [8]
21 | COc1ccc2nccc([C@@H](O)CN3CCC(NC(=O)/C=C/c4cc([N+](=O)[O-])ccc4OC)CC3)c2c1 | 76% (active) | 12% (inactive) | -1% (inactive) | 99% (active) | inactive | inactive | inactive | inactive
22 | O=C(NCC1COc2ccccc2O1)c1cnc2c(c1)nc(-c1cnc(-c3ccccc3)[nH]1)n2CCSCc1c(F)cccc1Cl (stereo not given) | 10% (inactive) | 6% (inactive) | 4% (inactive) | 95% (active) | inactive | inactive | inactive | inactive
23 | CCCNCc1ccc(-c2ccc(CN(CCOC)C(=O)c3ccc([N+](=O)[O-])c(C)c3)cc2)nc1 | 23% (inactive) | 2% (inactive) | 1% (inactive) | 97% (active) | inactive | inactive | inactive | inactive
24 | CC(=O)Nc1cccc(C(=O)Nc2ccc(-c3cccc(-c4nc5ccc(C(F)(F)F)cc5[nH]4)c3)cc2)c1 | 85% (active) | 81% (active) | 2% (inactive) | 101% (active) | inactive | inactive | inactive | inactive
25 | CCc1cc2c3c(N)nc(N)nc3ccc2n1C(CC)CC | 12% (inactive) | 71% (active) | 5% (inactive) | 96% (active) | inactive | inactive | inactive | inactive
26 | CCC1(C)N=C(N)N=C(N)N1c1ccc(Cl)cc1 (stereo not given) | -1% (inactive) | 7% (inactive) | -3% (inactive) | 95% (active) | inactive | inactive | inactive | inactive
27 | Cc1cc(N)c2cc(NC(=O)c3cccc(C(=O)Nc4ccc5nc(C)cc(N)c5c4)c3)ccc2n1 | 92% (active) | 9% (inactive) | 4% (inactive) | 94% (active) | inactive | inactive | inactive | inactive
28 | COc1cc(CCCON2C(N)=NC(N)=NC2(C)C)cc(OC)c1OC | 94% (active) | 68% (active) | -2% (inactive) | 98% (active) | inactive | inactive | inactive | inactive
29 | O=C(NCc1ccc(F)cc1)c1cnc(N2CCN(c3ccncc3)CC2)c(Cl)c1 | 44% (inactive) | 30% (inactive) | 2% (inactive) | 98% (active) | inactive | inactive | inactive | inactive
30 | FC(F)(F)c1ccc2nccc(NCc3ccccc3)c2c1 | 56% (active) | 18% (inactive) | -9% (inactive) | 93% (active) | inactive | inactive | inactive | inactive
31 | COc1ccc(CCN2CC[C@H](Nc3nc(-c4ccc(F)c(F)c4)nc4ccccc34)C2)cc1S(N)(=O)=O | 64% (active) | 18% (inactive) | -8% (inactive) | 99% (active) | inactive | inactive | inactive | inactive
32 | Cc1nc2nc(N)nc(N)c2c(C)c1Cc1ccccc1Br | 2% (inactive) | 65% (active) | 1% (inactive) | 92% (active) | inactive | inactive | inactive | inactive
33 | COc1cc(NC(=O)/C=C/c2ccc(-c3ccccc3)cc2)ccc1OCCN(C(C)C)C(C)C | 62% (active) | 58% (active) | -5% (inactive) | 94% (active) | inactive | inactive | inactive | inactive
34 | CN(c1ccc(NC(=O)c2cccc(F)c2)cc1)C1CCCN(Cc2cccc(O)c2)C1 (stereo not given) | 2% (inactive) | 13% (inactive) | -3% (inactive) | 85% (active) | inactive | inactive | inactive | inactive
35 | CC1(C)N=C(N)N=C(N)N1OCCCc1ccccc1 | 94% (active) | 64% (active) | 1% (inactive) | 96% (active) | inactive | inactive | inactive | inactive
36 | COc1cc(C)nc2ccc(NC(=O)c3cc([N+](=O)[O-])cc([N+](=O)[O-])c3)cc12 | 94% (active) | -2% (inactive) | 2% (inactive) | 102% (active) | inactive | inactive | inactive | inactive
37 | COc1ccc2ncc(F)c(CCN3C[C@H](CNCc4ccc5ccccc5c4)[C@H](O)C3)c2n1 | 78% (active) | 57% (active) | -3% (inactive) | 100% (active) | inactive | inactive | inactive | inactive
38 | COCc1nc(N)nc(N)c1-c1ccc(Cl)c(Cl)c1 | 1% (inactive) | 4% (inactive) | -1% (inactive) | 84% (active) | inactive | inactive | inactive | inactive
39 | Cc1cc(C)n(-c2nc(Nc3cccc(C(F)(F)F)c3)nc(-n3nc(C)cc3C)n2)n1 | 88% (active) | -8% (inactive) | -6% (inactive) | 99% (active) | inactive | inactive | inactive | inactive
40 | CCCCC(NCC)c1ccc(OCCOc2ccc(C(CCCC)NCC)cc2)cc1 (stereo not given) | 99% (active) | 100% (active) | 3% (inactive) | 101% (active) | inactive | inactive | inactive | inactive

From PubChem BioAssay
